IL1B secr inh: blocks inflammasome-driven IL-1 beta release; 4.7% of 360,000 active; activity change, % at 57.5 µM; THP-1 LPS/ATP IL-1B secretion, AlphaLISA, 16 h; hits give low values; AID 743279; in the data active = activity change below about -50%; inconclusive = mostly about -30% to -49%; also: % is scaled to controls: 0 for no effect and ±100 for the full control effect
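Secreted IL-1B measured by AlphaLISA bead assay after 16 h compound exposure of THP-1 cells; compounds (final up to 57.5 uM) added 1 h before LPS (250 ng/mL) and ATP (1.25 mM) stimulation; lower signal means less secretion.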
HepG2 tox: kills HepG2 cells in TGF-b inhibitor counter-screen | 0.76% of 410,000 active | HepG2 CAGA-GFP viability, ATP luminescence, 18 h | Potency, µM (doses to about 46.1 µM), for the others: top-dose activity change, negative = cytotoxicity, most hits filed as cytotoxic | AID 588856; also: potency is read from the fitted curve at half-maximal effect
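HepG2 CAGA-GFP cells (1000/well, DMEM with 1% FBS) received compound, then TGF-beta at 500 pg/mL final, and were incubated 18 hours at 37 degrees C. Viability was read by CellTiter-Glo luminescence. Media-only wells were set as complete cell-killing and DMSO as no toxicity.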
HT1080 IDH1KD tx: toxicity to HT-1080 IDH1 knockdown cells (counter line). AID 686971. HT-1080 IDH1 knockdown viability, ATP luminescence, 48 h. Potency, µM (doses to about 46.1 µM), without a hit: at the top dose activity, negative = toxicity, actives largely listed as cytotoxic. 2% of 360,000 active;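 also: potency is read from the fitted curve at half-maximal effect; 0% = DMSO wells and -100% = cell-free medium wells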
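After a 2 h attachment period, IDH1KD HT-1080 cells took pin-transferred compound for 48 h at 37 °C; ATP-based luminescence after 10 min room-temperature reagent incubation reported viability.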
Giardia killer: kills Giardia lamblia. activity change, % at 7.66 µM, hits read low. 0.15% of 340,000 active. Giardia lamblia trophozoite viability; in the data active = activity change below about -80%; inconclusive = between about -30% and that limit;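 also: parasites exposed to compound for two days anaerobically before the ATP read; % is scaled to controls: 0 for no effect and ±100 for the full control effect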
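Viability, read as ATP luminescence: trophozoites at 100 cells/well, compound added, 48 hrs anaerobic at 37 deg C, then 15-30 min room-temperature development before reading.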
HT1080NT lethal: kills 2HG-producing HT-1080-NT fibrosarcoma cells; AID 686970; Potency, µM (doses to about 46.1 µM), inactives show at the top dose activity, negative = less viability, actives largely listed as cytotoxic; 1.6% of 360,000 active; HT-1080-NT fibrosarcoma viability, CellTiter-Glo ATP luminescence, 48 h;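 also: NT is the 2HG producing partner of a matched IDH1 knockdown line; potency is read from the fitted curve at half-maximal effect; 0% = DMSO-treated cells and -100% = media-only wells without cells; nearly all actives have a fitted effect of over 55% in size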
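Read-out is CellTiter-Glo luminescence after 10 minutes at room temperature, following 48 hours' compound treatment of HT-1080-NT cells (750 cells/well, RPMI, 5% FBS, 37 degrees C).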
TGFb SMAD3 inh: blocks TGF-b signaling; HepG2 CAGA-GFP TGF-b/SMAD3 reporter, GFP fluorescence, 18 h; TGF-beta stimulated, 500 pg/mL final; AID 588855; Potency, µM (highest dose often 46.1 µM), inactives show at the highest dose activity, negative = inhibition, actives largely listed as inhibitors; 1.2% of 410,000 active; also: potency is read from the fitted curve at half-maximal effect; % is scaled to controls: 0 for no effect and ±100 for the full control effect; nearly all actives have a fitted effect of over 65% in size
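Inhibition was scored as loss of TGF-beta-induced (500 pg/mL final, 18 hours, 37 degrees C) GFP in HEPG2 cells carrying a CAGA-GFP reporter, in DMEM with 1% FBS. Well GFP was summed per cell; Activity was normalised to unstimulated and stimulated DMSO wells, then concentration-response fitting.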
* hit, by the source's call; ? = inconclusive; . = not tested or not shown; ! = not active in a repeat; [ ] = another dose, or the depositor's remark. Sampled rows, rich in hits. Any-hit rate of the full collection: about 6.5%. Unless noted, calls follow the shape of the dose curve; as a rule, active = well fitted curve in the direction sought with a large enough effect; inconclusive = small, poorly fitted or top-dose-only effect, or another doubt; inactive = no such curve, though single readings can be large; an effect the other way counts as inactive or inconclusive.

SMILES	IL1B secr inh	HepG2 tox	HT1080 IDH1KD tx	Giardia killer	HT1080NT lethal	TGFb SMAD3 inh
O=C(CCCn1c(=O)[nH]c2cc(Cl)ccc2c1=O)NCC1CCCO1 (stereo unspecified)	-7.8	5.5%	11.9%	-2.0	6.2%	2.9%
CCOC(=O)c1cccc(NC(=O)CCC(=O)N2CC(C)Oc3ccc(C)cc32)c1 (stereo unspecified)	.	-0.4%	.	.	.	-25.7%
CC1CCCCN1C(=O)COC(=O)/C=C/c1ccc2ccccc2n1 (stereo unspecified)	-54.2*	-13.8%	-11.6%	-11.1	-24.9%	-1.0%
Cc1ccc(S(=O)(=O)N2CCSC2C(=O)O)cc1 (stereo unspecified)	-15.5	-19.0%	3.1%	-3.5	5.8%	-2.2%
CC(=O)c1ccccc1OCc1ccc(S(=O)(=O)Cc2ccccc2)cc1	-60.2*	-14.0%	-0.1%	-1.9	-12.0%	?
CCc1nc2ccc(C(=O)NC3CCN(Cc4ccccc4)CC3)cn2c1N(C)Cc1cc2ccccc2s1	-65.9*	-110.9%	?	.	16.4µM*	?
COc1ccccc1-n1c(=O)oc2ccc(Cl)cc2c1=O	-19.7	-15.8%	2.91µM*	-22.9	2.91µM*	?
COc1ccc2noc3c2c1C(=O)c1ccccc1-3	?	-106.3%	-26.5%	-12.0	-22.6%	-9.7%
O=C(Nc1cc(Cl)ccc1N1CCCC1)C1=COCCO1	-8.3	-15.2%	-1.8%	8.2	0.5%	-1.7%
Cc1ccc(NC(=O)c2cccc(C(F)(F)F)c2)cc1NC(=O)c1[nH]cnc1C(N)=O	78.3	2.2%	0.5%	-20.3	1.1%	-0.1%
COc1ccc2cc3cc(C(=O)NCCN4CCN(Cc5ccccc5)CC4)oc3nc2c1	-67.4*	-48.3%	-9.9%	-14.1	-0.2%	-5.1%
COc1ccc(C(=O)Nc2nc3ccccc3s2)c(OC)c1	-14.3	17.8µM*	20.6µM*	-95.3*	20.6µM*	12.0%
O=C(CN1CCSC1=NCc1ccccc1)c1ccccc1	-14.9	-12.0%	1.0%	18.3	-5.7%	-0.1%
COc1ccc(/C=C\c2onc(C)c2S(=O)(=O)N2CCC(C(=O)Nc3ccc(C)c(F)c3)CC2)cc1	.	-15.0%	.	.	.	11.2µM*
COc1ccc(C2CC(C(F)(F)F)n3ncc(C(=O)Nc4c(C)n(C)n(-c5ccccc5)c4=O)c3N2)cc1 (stereo unspecified)	-4.0	-21.2%	-12.5%	7.0	1.3%	-20.6%
CCOC(=O)C1=C(N)n2c(s/c(=C\c3ccco3)c2=O)=C(C(=O)OCC)C1c1ccco1 (stereo unspecified)	8.0	4.1%	7.94µM*	-5.8	15.8µM*	8.9%
COc1cccc(Cn2nnc3c(=O)[nH]c(C4CCCN(C(=O)c5ccccc5Cl)C4)nc32)c1 (stereo unspecified)	-10.2	-4.4%	-15.0%	9.3	-14.2%	0.0%
CC(=O)/C=N/Nc1ccccc1	-17.8	-93.3%	28.5%	7.1	?	22.4µM*
CC1=C(C(=O)Nc2cccc(C)c2C)C2(CCCCC2)OC1=O	.	5.3%	.	.	.	.
COc1ccc(NS(=O)(=O)c2cccc(C(=O)NCCCN3CCCC3=O)c2)cc1	31.8	0.5%	2.8%	-10.2	-0.3%	-3.8%
Cc1cc([N+](=O)[O-])ccc1NC(=O)c1cncc(Br)c1	-66.6*	0.5%	26.5%	11.6	5.5%	4.9%
Cn1ncc(C(=O)Nc2ccc(OC(F)(F)F)cc2)c1-n1cccc1	2.3	10.3%	-12.7%	-7.9	-14.1%	-0.8%
Cc1ccc(C(=O)Nc2c(-c3cccs3)c(=O)c3ccccc3n2C)cc1	-28.5	14.1µM*	?	4.6	?	?
CCN(CC)c1ccc(SS(=O)(=O)O)cc1	-71.4*!	4.1%	14.1%	-10.3	0.5%	13.5%
Cc1ccc2oc(-c3cc(NC(=O)c4ccc5c(c4)OCCO5)cc(C)c3O)nc2c1	.	-5.9%	.	.	.	9.5%
SMILES	IL1B secr inh	HepG2 tox	HT1080 IDH1KD tx	Giardia killer	HT1080NT lethal	TGFb SMAD3 inh
COc1ccc2[nH]c(CN3CCN(CC(C)C)C(CCO)C3)c(C)c2c1 (stereo unspecified)	-96.1*	-34.0%	-19.0%	-1.3	0.0%	-7.9%
O=C(CC1Sc2ccccc2NC1=O)Nc1cccc(C(F)(F)F)c1 (stereo unspecified)	.	-19.4%	.	.	.	-5.8%
COCCNC(=O)C1=C(N)C(C(=O)Nc2ccc(C)c(S(=O)(=O)N3CCCCC3)c2)SC1=Nc1ccc(C)cc1C (stereo unspecified)	-19.9	-25.2%	?	26.8	12.6µM*	?
CN(C)CC/C=C1\c2cc(F)ccc2CSc2ccccc21	-56.9*	-38.3%	-17.4%	19.4	-18.2%	7.5%
CCOc1ccc2c(c1)C(C)=CC(C)(C)N2S(=O)(=O)c1ccc(F)cc1	143.0	-30.0%	?	-19.4	?	?
O=C(Cn1ccnc1[N+](=O)[O-])NCc1ccccc1	14.0	3.5%	9.2%	-83.3*	-1.7%	-10.8%
C=CCOc1ccccc1CN(C(=O)CCl)c1ccc2c(c1)OCO2	-106.0*	-70.8%	2.59µM*	-9.7	3.66µM*	?
Cc1ccc(C)c(OCCN2C(=O)NC3(CCc4ccccc4C3)C2=O)c1 (stereo unspecified)	9.9	-14.5%	-22.4%	-20.7	-20.9%	-10.1%
COC(=O)CNC(=O)COC(=O)/C=C/c1ccc2ccccc2n1	-103.3*	0.0%	-20.9%	6.1	-25.4%	18.8%
O=C(CSc1nccn1-c1ccc(Cl)cc1)N1CCCc2ccccc21	-11.2	1.8%	0.2%	2.3	-0.5%	-28.5%
CC(=O)c1c(-c2ccccc2)c2cc([N+](=O)[O-])ccc2[nH]c1=O	-10.7	1.5%	-3.7%	14.6	-1.7%	-9.0%
Cn1c(/C=N/Nc2nc3ccccc3[nH]2)nc2ccccc21	7.5	-23.8%	?	-17.7	-29.6%	?
CC1(Cc2ccccc2OC(F)(F)F)C(=O)Nc2ccc(OC(F)(F)F)cc21 (stereo unspecified)	?	-106.0%	20.6µM*	.	?	?
COc1ccc(N2CCN(CCNC(=O)Nc3cccc(C)c3C)CC2)cc1	4.3	-22.0%	0.0%	8.7	11.0%	11.5%
COc1cc(CNC(=O)c2cc3n(n2)CCCN(Cc2ccc(C)cc2)C3=O)cc(OC)c1OC	.	-15.5%	.	.	.	-28.7%
CSc1cc(C)c(OCC(=O)Nc2ccc(NC(C)=O)cc2)c(C)c1	-17.4	0.199µM*	-17.2%	3.7	-3.1%	-10.5%
COc1ccc(S(=O)(=O)N(C)CC(=O)NC2CC2)cc1	15.5	17.8µM*	1.3%	-7.0	3.2%	8.0%

Screening results as filed in PubChem BioAssay.
